{"source": "PubChem BioAssay (NCI)", "note": "The panel holds about 83,000 compounds, 20% with a hit somewhere; the sample as a whole holds those more often.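 Cell lines were cultured in 96-well plates, exposed to a single compound concentration, and assessed for percent growth 48 hours later.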 Values without a mark were called inactive. The source made the active and inactive calls.", "data": [{"tested_on": "A498 renal", "assay": "NCI-60 one-dose screen, 48 h (100 = growth as untreated, 0 = no growth, -100 = all killed)", "conditions": "10 µM unless noted", "description": "Growth inhibition of the A498 human tumor cell line is measured as a screen for anti-cancer activity. Cells are grown in 96 well plates and exposed to the test compound for 48 hours. Compounds are tested at a single concentration, which is 10^-5 M for most compounds. The reported endpoint is percent growth (GI% or GIPRCNT), where numbers from 0 - 100% represent growth inhibition, and numbers from -100% - 0 represent cell death. For example, a value of 40 represents 60% growth inhibition. A value of 0 means no net growth occurred over the course of the experiment. A value of -40 indicates 40% of cells at the beginning of the experiment died by the end of the experiment. A value of -100 means all cells are dead at the end of the experiment.\nNCI-60 Human Tumor Cell Lines Screen was performed using the standard one-dose NCI protocol, which is described in more detail at https://dtp.cancer.gov/discovery_development/nci-60/default.htm.\nCompounds with GIPRCNT values below 10 were considered active. Activity score was based on GIPRCNT using the following formula: […]\nScore is 0 for GIPRCNT values of 100 or above, 50 for GIPRCNT values of 0, and 100 for GIPRCNT values of -100.", "values": [{"smiles": "COc1ccc(/C=N/NC(=O)c2cn(C3CC3)c3c(OC)c(N4CC5CCCNC5C4)c(F)cc3c2=O)cc1", "note": "(stereo not given)", "growth": "83.3%"}, {"smiles": "O=C1Nc2ccccc2/C1=C/c1ccc(CO)n1-c1ccc(Cl)cc1", "growth": "35.4%"}, {"smiles": "COc1ccccc1-n1cc(C#N)c(N)c1C(=O)c1ccc(Br)cc1", "growth": "60.6%"}, {"smiles": "O=C(Nc1nc2ccc([N+](=O)[O-])cc2s1)Nc1ccccc1Br", "growth": "21.4%"}, {"smiles": "C=C1CC[C@@H]2[C@]3(C)COC(c4ccccc4)O[C@@H]3CC[C@@]2(C)[C@@H]1C/C=C1/C(=O)OC[C@H]1O", "note": "(stereo not given in full)", "growth": "109%"}, {"smiles": "COc1ccc(/C=N/NC2=NC3C(S2)N(C)C(=O)N3C)cc1", "note": "(stereo not given)", "growth": "-17.5% (active)"}, {"smiles": "COc1ccc(S(=O)(=O)NCCCNc2nccc(-c3cn(C(C)(C)C)nc3-c3ccc(Cl)c(OC)c3)n2)cc1", "growth": "58.7%"}, {"smiles": "c1cn2c(ccc3nc(-c4cn[nH]c4)c4c(c32)CCCC4)n1", "growth": "-4.01% (active)"}, {"smiles": "CCNC(=O)N1CCc2cc(OC)c(OCCc3ccc(OC)cc3)cc2C1c1ccc([N+](=O)[O-])cc1C", "note": "(stereo not given)", "growth": "-16.8% (active)"}, {"smiles": "CCCCCc1ccc(S(=O)(=O)Nc2cccc(-c3csc(NC(=O)CCCCCN4CCN(CCO)CC4)n3)c2)cc1", "growth": "76.8%"}, {"smiles": "C#CCNC1CCC(c2csc(C#C)n2)=C1C", "note": "(stereo not given)", "growth": "118%"}, {"smiles": "COc1ccc(N2CCN(C3=C(Cl)C(=O)C(C)=C(C)C3=O)CC2)cc1", "growth": "108%"}, {"smiles": "COc1ccccc1C(=O)Nc1cccc2c1C(=O)C(=O)C=C2", "growth": "38.4%"}, {"smiles": "COc1ccc(-c2nc3cccc(O)c3c(=O)n2Cc2ccccc2)cc1COc1ccc(NC(C)=O)cc1", "growth": "70.5% [3 µM]"}, {"smiles": "COc1cc(-c2nnc(SCc3ccc(O)c4ncccc34)n2-c2ccccc2)cc(OC)c1OC", "growth": "1.54% (active)"}, {"smiles": "COc1ccc(-c2nn(-c3ccc(S(C)(=O)=O)cc3)cc2/C=N/O)cc1", "growth": "116%"}, {"smiles": "O=C1CCCc2nc(Nc3ccc(S(=O)(=O)Nc4ccc([N+](=O)[O-])cc4)cc3)ncc21", "growth": "94.7%"}, {"smiles": "NC(N)=Nc1ccc(Oc2cccc(Nc3cccc(C(F)(F)F)c3)c2)cn1", "growth": "18.1%"}, {"smiles": "CC1(C)[C@@H](O)CC[C@]2(C)[C@H]3CC[C@@H]4[C@H]5[C@H](C(=O)/C=C\\c6ccc([N+](=O)[O-])cc6)CC[C@]5(O)CC[C@@]4(C)[C@]3(C)CC[C@@H]12", "growth": "48.7%"}, {"smiles": "COc1c(N2CC3CCCNC3C2)c(F)cc2c(=O)c(C(=O)N/N=C/c3ccc(F)cc3)cn(C3CC3)c12", "note": "(stereo not given)", "growth": "59.9%"}, {"smiles": "Cc1ccc(NC(=O)c2ccc(CN3CCN(C)CC3)cc2)cc1Oc1ccc(-c2[nH]nc3ncnc(N)c23)cc1", "growth": "94.3%"}, {"smiles": "C[C@H]1c2[nH]c3ccccc3c2C[C@H]2C(=O)N(CCCCCCC(=O)NO)CC(=O)N21", "growth": "83.2%"}, {"smiles": "Cc1cc(C)n(C(=O)c2sc(=S)n(-c3ccccc3)c2N=Nc2c(N)n[nH]c2N)n1", "growth": "92.8%"}, {"smiles": "NC(=O)c1c(NC(=O)c2ccc(F)cc2F)sc2c1CCC(=O)C2", "growth": "100%"}, {"smiles": "Nc1nc(N)c2c(n1)NC(c1ccc(Cl)cc1)CC(c1ccc(Nc3nc(NCCO)nc(N4CCOCC4)n3)cc1)=N2", "note": "(stereo not given)", "growth": "90.6%"}, {"smiles": "c1ccc(C(c2nc3ncncc3[nH]2)N2CSc3nc4ncncc4n3C2)cc1", "note": "(stereo not given)", "growth": "96.5%"}, {"smiles": "COc1cc(Cn2cc3c(c2)-c2onc(CN4CCOCC4)c2CC3)cc(OC)c1OC", "growth": "114%"}, {"smiles": "O=C(O)c1ccc(-n2cc(CNc3cc(F)c(F)c(F)c3)c(-c3cccc(F)c3)n2)cc1", "growth": "99.4%"}, {"smiles": "O=C1CCCC2=C1C(c1c[nH]c3ccc(Br)cc13)Cc1cc(Br)ccc1N2", "note": "(stereo not given)", "growth": "13.5%"}, {"smiles": "CCc1cccc2c3c(sc12)C(c1ccc(Cl)cc1)C(C#N)=C(/N=C/c1ccc(Cl)cc1)O3", "note": "(stereo not given)", "growth": "-4.9% (active)"}, {"smiles": "Cc1ccc(-c2cc3nc(C(Cl)Cl)nc(-c4ccco4)n3n2)cc1", "growth": "-29.1% (active)"}, {"smiles": "COc1cc(/C=C/C(=O)c2ccc(NC(=O)CSc3nnc(-c4ccc(-c5nc6ccc(Cl)cc6[nH]5)cc4)o3)cc2)cc(OC)c1OC", "growth": "101%"}, {"smiles": "Nc1nc(Nc2ccccc2SSc2ccccc2Nc2nc(N)nc(-c3cccc(Br)c3)n2)nc(-c2cccc(Br)c2)n1", "growth": "72%"}, {"smiles": "Nc1ncc(-c2ccc3ncnc(N4CCc5cc(F)c(Cl)cc54)c3c2)cn1", "growth": "-80.7% (active)"}, {"smiles": "COc1cc(-c2nc(SCCC(C)C)nc(NNC(=O)c3ccncc3)c2C#N)cc(OC)c1OC", "growth": "41.9%"}, {"smiles": "NC(N)=Nc1ccc(Oc2cccc(NC(N)=Nc3ccc(I)cc3F)c2)cc1", "growth": "86.8%"}, {"smiles": "O=C1[C@@H]2Cc3c([nH]c4ccccc34)[C@H](c3c(Cl)cccc3Cl)N2C(=O)CN1C1CCN(CC2CCCCC2)CC1", "growth": "87.1%"}, {"smiles": "COc1ccc(NC(=O)CSc2nnc(-c3ccc4nc(-c5ccc(OC)c(OC)c5)[nH]c4c3)o2)cc1OC", "growth": "93.3%"}, {"smiles": "CN(C)CCN(C)c1ccc2ncc(C#Cc3cncc(C(=O)Nc4ccc(CN5CCN(C)CC5)c(C(F)(F)F)c4)c3)n2n1", "growth": "112%"}, {"smiles": "O=C(NNc1nc2cc(F)c(F)cc2n2c(CN3CC4CNCC4C3)ccc12)c1cnccn1", "note": "(stereo not given)", "growth": "35.1%"}]}]}
